Experimental findings from PubChem BioAssay (NCATS) are described below.

A short description of test [1]: S16 Schwann cell PMP22 intronic element beta-lactamase assay (AID 624044; calls by dose curve; note: nearly all actives have a fitted effect of over 15% in size). The procedure, abridged: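 Rat S16 Schwann cells with beta-Lac driven by a PMP22 intronic element, compound-treated 24 h at 37 °C. LiveBLAzer FRET B/G read: 460 nm normalized to potassium clavulanate vs DMSO; 535 nm FRET as viability; concentration-effect curves classified.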
Test [2] relates to AS120. Briefly: qHTS profiling for inhibitors of Plasmodium falciparum proliferation (AID 504749). Note: nearly all actives have a fitted effect of over 60% in size. Note: potency is the fitted concentration of half-maximal effect. The following applies: P. falciparum in erythrocytes, SYBR Green DNA, 72 h; series mostly up to 12.8 µM. The procedure, abridged: (§1)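 P. falciparum-infected erythrocytes (0.3% parasitemia, 2.5% hematocrit) incubated with compound 72 h at 37 C, 5% CO2. Parasite DNA detected by SYBR Green after lysis, overnight at room temperature; normalised to 0.29 uM artemisinin and DMSO.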

Test [3] deals with ATS189. Described as above. The following applies: P. falciparum in erythrocytes, SYBR Green DNA, 72 h; series mostly up to 12.8 µM. The method in brief:
as §1

For test [4], the system named is CP185. Described as above. The following applies: P. falciparum in erythrocytes, SYBR Green DNA, 72 h; series mostly up to 12.8 µM. The method in brief: as §1
Test [5] concerns CP237. The test is described as above. The following applies: P. falciparum in erythrocytes, SYBR Green DNA, 72 h; series mostly up to 12.8 µM. The procedure, abridged: as §1
Test [6] relates to CP256. Described as above. The following applies: P. falciparum in erythrocytes, SYBR Green DNA, 72 h; series mostly up to 12.8 µM. The procedure, abridged:
as §1

In test [7] the test system is CP297. The description is as above. The following applies: P. falciparum in erythrocytes, SYBR Green DNA, 72 h; series mostly up to 12.8 µM. The procedure, abridged:
as §1

Test [8] concerns ECU. The description is as above. The following applies: P. falciparum in erythrocytes, SYBR Green DNA, 72 h; series mostly up to 12.8 µM. The method in brief:
as §1

Test [9] deals with JCK. The description is as above. The following applies: P. falciparum in erythrocytes, SYBR Green DNA, 72 h; series mostly up to 12.8 µM. The method in brief:
as §1

Test [10] concerns N140. Described as above. The following applies: P. falciparum in erythrocytes, SYBR Green DNA, 72 h; series mostly up to 12.8 µM. The procedure, abridged:
as §1

Test [11] relates to PAD. Described as above. The following applies: P. falciparum in erythrocytes, SYBR Green DNA, 72 h; series mostly up to 12.8 µM. The procedure, abridged: as §1
The test system of test [12] is PC49. The test is described as above. The following applies: P. falciparum in erythrocytes, SYBR Green DNA, 72 h; series mostly up to 12.8 µM. The method in brief:
as §1

Test [13] has as its system TAB113. The test is described as above. The following applies: P. falciparum in erythrocytes, SYBR Green DNA, 72 h; series mostly up to 12.8 µM. The procedure, abridged:
as §1

In test [14] the test system is W2. The test is described as above. The following applies: P. falciparum in erythrocytes, SYBR Green DNA, 72 h; series mostly up to 12.8 µM. The procedure, abridged:
as §1

A short description of test [15]: S16 Schwann cell viability assay (CellTiter-Glo assay) (AID 624031).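 Note: cellular ATP luminescence as a viability measure; nearly all actives have a fitted effect of over 70% in size.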 The method in brief:
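Native S16 rat Schwann cells, 500-750 cells/well in DMEM with 10% FBS, dosed with compound after overnight culture and incubated 24h at 37 degree Celsius/5% CO2. Viability by CellTiter-Glo luminescence; % activity normalized to no-cell wells and DMSO-treated cells.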

For test [16], the system named is 3D7. Briefly: qHTS profiling for inhibitors of Plasmodium falciparum proliferation (AID 504749). Note: nearly all actives have a fitted effect of over 60% in size. Note: potency is the fitted concentration of half-maximal effect. The following applies: P. falciparum in erythrocytes, SYBR Green DNA, 72 h; series mostly up to 12.8 µM. The procedure, abridged:
as §1

In test [17] the test system is CP191. The test is described as above. The following applies: P. falciparum in erythrocytes, SYBR Green DNA, 72 h; series mostly up to 12.8 µM. The procedure, abridged: as §1
In test [18] the test system is CP247. Described as above. The following applies: P. falciparum in erythrocytes, SYBR Green DNA, 72 h; series mostly up to 12.8 µM. The method in brief: as §1
The subject of test [19] is CP315. The description is as above. The following applies: P. falciparum in erythrocytes, SYBR Green DNA, 72 h; series mostly up to 12.8 µM. The method in brief:
as §1

The subject of test [20] is CP329. The test is described as above. The following applies: P. falciparum in erythrocytes, SYBR Green DNA, 72 h; series mostly up to 12.8 µM. The method in brief:
as §1

Records with an inconclusive call do not appear. Calls of active or inactive are those of the source. Unless noted, calls come from the whole dose curve; as a rule, active = well fitted curve in the direction sought with a large enough effect; inconclusive = small, poorly fitted or top-dose-only effect, or another doubt; inactive = no such curve, though single readings can be large; an effect the other way counts as inactive or inconclusive.

With `CC(C)(C)NC[C@@H](O)COc1ccccc1C1CCCC1`, in test [1], the Potency result was “inactive”. Further, the Potency was 3.98 µM (active) in [2]; 3.16 µM (active) in [3]; 3.16 µM (active) in test [4]; 3.55 µM (active) in test [5]; 3.98 µM (active) in test [6]; 7.21 µM (active) in test [7]. For the same compound, the Potency in test [8] was 3.55 µM (active); in test [9], 3.16 µM (active); in [10], 3.16 µM (active); in test [11] it was 3.16 µM (active); in test [12], 2.24 µM (active); in test [13], 3.98 µM (active). Further, in [14], the Potency is 0.572 µM (active).

`CCN[C@@H]1CN(CCCOC)S(=O)(=O)c2sc(S(N)(=O)=O)cc21`: the call in [15] was inactive. Moreover, the Potency entry in test [1], in test [16], in test [2], in test [3], in test [4] and in [17] was “inactive” in each case. The Potency result in test [5], in test [18], in [6], in test [7], in test [19] and in test [20] was “inactive” throughout. Moreover, the Potency entry in [8], in [9], in test [10], in test [11], in test [12] and in test [13] was “inactive” each time. The Potency entry in [14] was “inactive”.

In the case of `CO[C@H]1[C@H](O[C@H]2O[C@@H](C)[C@@H](O[C@@H]3C[C@](C)(O)[C@H](O)[C@H](C)O3)[C@@H](N(C)C)[C@@H]2O)[C@@H](CC=O)C[C@@H](C)[C@@H](O[C@H]2CC[C@H](N(C)C)[C@H](C)O2)/C=C\C=C/C[C@@H](C)OC(=O)C[C@H]1O`, the compound was called inactive in [15]. The Potency entry in [16], in test [2], in [3], in test [17], in [18] and in test [19] was “inactive” throughout. For the same compound, the Potency entry in test [20], in test [8], in test [9], in test [10], in test [11] and in test [12] was “inactive” in each case. Further, in test [14], the Potency is 3.22 µM (active).

As for `CC[C@H]1NC(=O)c2cc(S(N)(=O)=O)c(Cl)cc2N1`, the outcome in test [15] was inactive. For the same compound, the Potency result in test [1], in [16], in [2], in test [3], in test [4] and in test [17] was “inactive” throughout. The Potency entry in [5], in test [18], in test [6], in [7], in test [19] and in [20] was “inactive” each time. Besides, the Potency entry in [8], in [9], in [10], in [11], in test [12] and in test [13] was “inactive” throughout. Besides, in test [14], the Potency entry was “inactive”.

Regarding `CN[C@H]1[C@H](O)[C@@H](O[C@@H]2[C@H](O)[C@@H](O[C@H]3OC(CN)=CC[C@H]3N)[C@@H](N)C[C@H]2N)OC[C@@]1(C)O`, in [15], the compound was classed as inactive. Moreover, the Potency entry in [1], in [16], in test [2], in [3], in test [4] and in [17] was “inactive” in each case. The Potency entry in test [5], in test [18], in test [6], in test [7], in test [19] and in [20] was “inactive” in each case. Besides, the Potency entry in [8], in [9], in [10], in test [11], in [12] and in test [13] was “inactive” throughout. Also, the Potency entry in [14] was “inactive”.

As to `O[C@@](CCN1CCCC1)(c1ccccc1)C1CCCCC1`, the compound was classed as inactive in [15]. In addition, the Potency entry in test [1], in [16], in [3], in test [4], in [17] and in [5] was “inactive” each time. Also, the Potency result in test [6], in test [7], in [19], in test [8], in [9] and in test [13] was “inactive” throughout. The Potency in test [14] was 0.455 µM (active).
